Reference: PubChem BioAssay AID1159580 (chemical genetic matrix, 2015)
Several values for one entry are separate records, joined by “and”; a condition that tells them apart may be missing. Equal values may be shown once. Among all 5,500 compounds or so, about 2,000 (36%) were called active. Roughly 18% stayed inconclusive and do not appear here. Cut-off read from the data, not from the text of the source: active = normalized growth mostly below about 0.91 (no sharp cut-off); inconclusive = no clear call, values can overlap the other calls; inactive = mostly above about 0.92. Some of the results follow.

Assay: chemical genetic growth profiling, strain panel (AID 1159580);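 note: tested at 20 µM; growth read once vehicle control cultures reached saturation at 30 °C; 1 = growth at the plate median or of vehicle wells; lower values mean less growth of the strain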
Conditions: S. cerevisiae deletion strains, growth OD

Measured: normalized growth

CC(=O)OC(C)(C)[C@@H]1Cc2cc3ccc(=O)oc3cc2O1
inactive: locus YAL021C, strain ccr4, hits give low values 1.01 | locus YAL026C, strain drs2, hits give low values 0.984 | locus YAL030W, strain snc1, hits give low values 0.963 | locus YBL061C, strain skt5, hits give low values 0.969 | locus YBR009C, strain hhf1, hits give low values 0.909 | locus YBR021W, strain FUR4, hits give low values 0.99 | locus YBR023C, strain chs3, hits give low values 0.972 | locus YBR171W, strain sec66, hits give low values 0.968 | locus YBR229C, strain ROT2, hits give low values 1 | locus YBR231C, strain swc5, hits give low values 0.968 | locus YBR279W, strain paf1, hits give low values 0.975 | locus YCL011C, strain gbp2, hits give low values 0.954 | locus YCL016C, strain dcc1, hits give low values 0.977 | locus YCL029C, strain bik1, hits give low values 1.01 | locus YCL061C, strain MRC1, hits give low values 0.978 | locus YCL069W, strain vba3, hits give low values 0.963 | locus YCR088W, strain abp1, hits give low values 0.982 | locus YDL005C, strain med2, hits give low values 0.977 | locus YDL035C, strain GPR1, hits give low values 1.01 | locus YDL040C, strain nat1, hits give low values 0.968 | locus YDL074C, strain BRE1, hits give low values 1.03 | locus YDL101C, strain DUN1, hits give low values 0.999 | locus YDL185W, strain tfp1, hits give low values 1 | locus YDL192W, strain arf1, hits give low values 0.989 | locus YDR001C, strain nth1, hits give low values 0.965 | locus YDR069C, strain doa4, hits give low values 0.962 | locus YDR101C, strain arx1, hits give low values 1.01 | locus YDR137W, strain rgp1, hits give low values 0.992 | locus YDR150W, strain NUM1, hits give low values 1.01 | locus YDR159W, strain sac3, hits give low values 0.936 | locus YDR162C, strain NBP2, hits give low values 1 | locus YDR195W, strain ref2 0.959 | locus YDR297W, strain sur2, hits give low values 0.972 | locus YDR318W, strain mcm21, hits give low values 0.991 | locus YDR334W, strain swr1, hits give low values 0.972 | locus YDR335W, strain msn5, hits give low values 0.992 | locus YDR388W, hits give low values 1 | locus YDR392W, strain spt3, hits give low values 0.789 | locus YDR502C, strain sam2, hits give low values 1.01 | locus YEL003W, strain gim4, hits give low values 0.968 | locus YEL037C, strain rad23, hits give low values 0.965 | locus YEL061C, strain CIN8 (second series), hits give low values 0.97 | locus YEL061C, strain CIN8, hits give low values 1 | locus YER015W, strain faa2, hits give low values 0.989 | locus YER016W, strain bim1, hits give low values 0.982 | locus YER110C, hits give low values 0.995 | locus YER111C, strain swi4, hits give low values 0.974 | locus YER155C, strain BEM2 (second series), hits give low values 0.94 | locus YER155C, strain BEM2, hits give low values 0.999 | locus YER167W, strain BCK2, hits give low values 0.998 | locus YFR010W, strain ubp6, hits give low values 0.969 | locus YGL078C, strain dbp3, hits give low values 1.02 | locus YGL086W, strain mad1, hits give low values 1.01 | locus YGL167C, strain pmr1, hits give low values 0.949 | locus YGL173C, strain kem1, hits give low values 0.961 | locus YGL227W, strain vid30, hits give low values 0.966 | locus YGL240W, strain doc1, hits give low values 0.96 | locus YGL248W, strain PDE1, hits give low values 0.997 | locus YGL253W, strain hxk2, hits give low values 0.985 | locus YGR135W, strain pre9, hits give low values 0.989 | locus YGR229C, strain SMI1, hits give low values 1.04 | locus YGR252W, strain gcn5, hits give low values 0.916 | locus YHR013C, strain ard1, hits give low values 0.92 | locus YHR027C, strain rpn1, hits give low values 0.984 | locus YHR030C, strain SLT2, hits give low values 0.998 and 0.969 | locus YHR079C, strain IRE1 (second series), hits give low values 1 | locus YHR079C, strain IRE1, hits give low values 0.978 | locus YHR094C, strain hxt1, hits give low values 1.01 | locus YHR129C, strain ARP1, hits give low values 0.996 | locus YHR142W, strain chs7, hits give low values 0.993 | locus YHR200W, strain rpn10, hits give low values 0.989 | locus YIL066C, strain RNR3, hits give low values 1.01 | locus YIL073C, strain SPO22, hits give low values 1.04 | locus YIL125W, strain kgd1, hits give low values 1.02 | locus YIR030C, strain dcg1, hits give low values 0.997 | locus YJL092W, strain hpr5, hits give low values 0.986 | locus YJL095W, strain BCK1 (second series), hits give low values 0.983 | locus YJL095W, strain BCK1, hits give low values 1.01 and 1.05 | locus YJL115W, strain asf1, hits give low values 0.983 | locus YJL129C, strain trk1, hits give low values 0.981 | locus YJL134W, strain LCB3, hits give low values 1.01 | locus YJL154C, strain vps35, hits give low values 0.966 | locus YJL164C, strain tpk1, hits give low values 0.996 | locus YJL166W, strain qcr8, hits give low values 0.979 | locus YJL168C, strain set2, hits give low values 1 | locus YJL187C, strain SWE1 (second series), hits give low values 1 | locus YJL187C, strain SWE1, hits give low values 0.971 | locus YJR043C, strain POL32, hits give low values 0.991
